The list is not random: actives were taken first. Their share in the collection is about 5.6%.
Six1-Eya2 blk – blocks human Six1 binding to Eya2; Q15475+O00167; 360,000 tested, 0.56% active; activity change, % (no concentration beside the values); AlphaScreen GST-Six1/His-Eya2 binding, biochemical; hits give low values; AID 651725; in the data active means activity change below about -65%; inconclusive means mostly about -30% to -63%
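Homogeneous AlphaScreen proximity assay pairing GST-Six1 with His-tagged Eya2 (added as 5X mix: 250 nM and 500 nM) in 50 mM Tris pH 8.0, 300 mM NaCl, 1 mM TCEP. Glutathione donor and nickel acceptor beads; 1 h, 37 °C, dark.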
CtBP-E1A inh – blocks the CtBP interaction with E1A. AlphaScreen GST-E1A/His-CtBP binding, 1536-well; hits give low values. activity change, % (no concentration beside the values). 340,000 tested, 0.49% active. AID 651724; in the data active means activity change below about -65%; inconclusive means mostly about -30% to -63%
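Steps: dispense buffer (Tris pH 8.0, NaCl 300 mM, TCEP 1 mM, BSA, Tween 20); add 5X protein mix (GST-E1A, His-CtBP, 125 nM each); pin 23 nL compound; 2 h at 37 °C, dark; add 5X beads (50 ug/mL); 1 h; read.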
RORg inh – blocks mouse ROR gamma transcriptional activity | AID 2551 | Drosophila S2 Gal4-RORgamma UAS-luciferase reporter, 20 h | P51450 | Potency, µM (titrated, usually from 53.6 µM), inactives show top-dose activity change, negative = inhibition, most hits filed as inhibitors | 310,000 tested, 5.4% active; further: potency means the concentration at half of the fitted maximal effect; nearly all actives have a fitted effect of over 60% in size
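Read-out: Photinus luciferase luminescence; inhibitors lower reporter signal. Insect Schneider cells with Gal4-ROR gamma fusion under metallothionein promoter, UAS reporter; 700 uM final copper sulfate induction, 20 hr, ambient temperature.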
PKM2 activator – activators of human pyruvate kinase M2; AID 1631; Potency, µM (doses to about 57.5 µM), for inactives: at the highest dose activation, hits mostly activators; 260,000 tested, 0.34% active; P14618; purified PKM2, Kinase-Glo ATP luminescence, activation; response scale: 0% is enzyme alone, no compound; further: potency means the concentration at half of the fitted maximal effect; nearly all actives have a fitted effect of over 55% in size
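Purified hPK-M2 (>95% pure) converted ADP (0.1 mM final) to ATP with 0.5 mM PEP in 50 mM imidazole pH7.2, KCl, MgCl2, Tween 20, BSA; 1 h at room temperature. ATP detected by Kinase-Glo luminescence.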
Gal4-VP16 FLuc – inhibits Gal4-VP16 luciferase reporter, ROR gamma counter-screen. Drosophila S2 Gal4-VP16 UAS-luciferase, luminescence, 20 h. Potency, µM (top dose mostly 53.6 µM), without a hit: top-dose activity, negative = inhibition, actives largely listed as inhibitors. 310,000 tested, 3.5% active. AID 2546;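 further: Gal4-VP16 expression switched on by copper sulfate through the metallothionein promoter; potency means the concentration at half of the fitted maximal effect; nearly all actives have a fitted effect of over 50% in size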
* hit, by the source's call; ? = inconclusive; nt = no result shown; [ ] = dose if it differs, or a comment. Unless noted, the call rests on the fitted dose curve; in most records, active means well fitted curve in the direction sought with a large enough effect; inconclusive means small, poorly fitted or top-dose-only effect, or another doubt; inactive means no such curve, though single readings can be large; an effect the other way counts as inactive or inconclusive. On the % scale 0 is the no-effect control and ±100 the full control effect.

SMILES	Six1-Eya2 blk	CtBP-E1A inh	RORg inh	PKM2 activator	Gal4-VP16 FLuc
O=C(NCc1cccnc1)C1Cc2c(-c3ccc(Cl)cc3)ccnc2O1 (stereo not drawn)	-6	-2	nt	nt	nt
Cc1cc2nc(CCN(C(=S)NCC(C)C)C3CCCC3)[nH]c2cc1C	-3	-2	7.1µM*	0%	?
Cc1nn(C(C)C(=O)NCCc2ccco2)c(=O)c2nn(-c3ccccc3)c(C)c12 (stereo not drawn)	1	2	-13%	nt	2%
CCOc1ccc(C/C(O)=C2\C(=O)CC(C)(C)CC2=NCC(=O)O)cc1OCC	8	0	-1%	0%	3%
O=S(=O)(c1ccccc1)N1CCC2(CCN(c3ccc(-c4ccccc4)cc3)CC2)CC1	nt	nt	-5%	nt	18%
Cc1noc(C)c1S(=O)(=O)N(C)C[C@H]1Oc2c(cccc2N(C)C)C(=O)N([C@H](C)CO)C[C@@H]1C	0	-12	nt	nt	nt
C/C(=N/Nc1nc(-c2ccccc2F)nc2ccccc12)c1ccccc1O	-2	-1	3.2µM*	-1%	7.9µM*
O=S(=O)(Nc1ccc(-n2cccc2)cc1)c1ccc(Cl)cc1Cl	-21	-16	20µM*	7%	14µM*
CC1(C)C2C/C(=N\O)C(C)(/[N+]([O-])=C/c3cccc([N+](=O)[O-])c3)CC21 (stereo not drawn)	4	23	8%	1%	1%[10 µM]
CCOc1ccccc1NC(=O)Nc1cccc(S(N)(=O)=O)c1	-12	-1	0%	7%	14%
Cc1cc2ncn(-c3ncnc4scc(-c5ccccc5)c34)c2cc1C	-7	-6	5.6µM*	2%	-25%
COc1cccc(-n2nnnc2SCC(=O)Nc2nc3c(s2)CCCC3)c1	-10	-6	3.2µM*	2%	8.9µM*
C/C(=N\NC(=S)NC1CCCCC1)c1cccc(Br)c1	-6	-7	2.2µM*	2%	1µM*
C/C=C/c1cnc2c(c1)C(=O)N([C@H](C)CO)C[C@H](C)[C@@H](CN(C)C(=O)CN1CCOCC1)O2	2	5	nt	nt	nt
O=C(CSc1ccccn1)Nc1nonc1[N+](=O)[O-]	2	nt	5.6µM*	nt	5µM*
Cc1cccnc1CN1CCN(C(=O)c2cc(COc3ccc4ncccc4c3)on2)CC1	3	1	?	-2%	?
Cc1nc2ccc(NC(=O)c3ccc(Cl)c([N+](=O)[O-])c3)cc2s1	23	18	25%	-6%	?
COc1ccccc1NS(=O)(=O)c1ccc2ccccc2c1	2	2	?	nt	-4%
Cn1c(=O)c2cc(S(=O)(=O)NCCC(=O)Nc3ccccc3F)ccc2n(C)c1=O	-17	-23	15%	1%	-1%
O=C1/C(=C/c2c[nH]c3ccccc23)CCC/C1=C\c1c[nH]c2ccccc12	-11	0	11µM*	25%	?
O=C(NC1CCCCC1)c1ccc(CS(=O)Cc2ccc(Cl)cc2)o1 (stereo not drawn)	2	3	1%	nt	1%
O=S(=O)(Nc1cccc2ccccc12)c1ccccc1	-1	6	1%	1%	-1%
N#CC1C(=O)NC(c2ccccc2)=CC1c1ccccc1 (stereo not drawn)	6	1	nt	nt	nt
Cc1ccc(-c2nn(-c3ccccc3)cc2CC(=S)N2CCOCC2)cc1	-9	nt	18µM*	-5%[11.5 µM]	?
CN(Cc1ccccc1)CC1C2CCC(C2)C1O (stereo not drawn)	-9	-18	nt	nt	nt
SMILES	Six1-Eya2 blk	CtBP-E1A inh	RORg inh	PKM2 activator	Gal4-VP16 FLuc
CCCCc1ccc(NC(=O)C(C)CC)cc1 (stereo not drawn)	8	14	1.4µM*	-20%	4µM*
Cc1ccc(NC(=S)/N=C(\N)Nc2nc(C)c3cc(C)ccc3n2)c(C)c1	-18	-17	7.9µM*	-12%	7.1µM*
O=C1C(Cl)=C(NCCc2ccccc2)C(=O)c2ccccc21	-76*	-79*	nt	nt	nt
CCOc1ccc(/C=N/NC(=S)NC2CC3CC2C2C=CCC32)cc1 (stereo not drawn)	-14	-9	5µM*	7%	4.5µM*
CCCCNC(=O)C1(C)CCCCN1C(=O)c1ccc(C)c(F)c1 (stereo not drawn)	-9	-3	nt	nt	nt
CCCCn1c(-c2csc3c2CCC(C)C3)n[nH]c1=S (stereo not drawn)	-9	-6	0.79µM*	-6%	2.5µM*

From PubChem
